NPC1 promoter act: qHTS Assay for NPC1 Promoter Activators | Huh7 NPC1 promoter luciferase reporter, 24 h | Potency, µM (top dose mostly 9.22 µM), for the others: at the highest dose activation, usual class: activators | actives 2.4% (n = 320,000) | AID 485313, 2010; further: % of control where 0% means no effect; nearly all actives have a fitted effect of over 60% in size
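Huh7 reporter cells (NPC1 promoter driving luciferase) are dosed with compound for 24 h at 37 °C, 5% CO2; luciferase detection reagent is then added and luminescence measured after 10 min at ambient temperature.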
SMN2 splice enh: qHTS Assay for Enhancers of SMN2 Splice Variant Expression; HEK293 SMN2-luciferase splicing reporter, luminescence, 30-36 h; Potency, µM (top dose mostly 46.1 µM), inactives show at the highest dose activity change, positive = activation, usual class: activators; actives 2.8% (n = 210,000); further: % of control where 0% means no effect; nearly all actives have a fitted effect of over 55% in size
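qHTS luciferase splicing reporter: luminescence rises when SMN2 exon 7 is included in transfected HEK293 cells. Compound exposure lasted 30-36 h at 37C, with 4.5 mM final sodium butyrate as control, followed by a ONE-Glo read.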
ELG1 genotoxic: qHTS screen for small molecules that induce genotoxicity in human embryonic kidney (HEK293T) cells expressing luciferase-tagged ELG1 | AID 504466, 2011 | actives 1.3% (n = 330,000) | HEK293T ELG1-luciferase reporter, luminescence, 16 h | Potency, µM (highest dose often 46 µM), inactives show at the highest dose activity change, positive = activation, usual class: activators; further: % of control where 0% means no effect; nearly all actives have a fitted effect of over 60% in size
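DMSO vehicle served as control against compound-treated ELG1-luciferase HEK293T cells; exposure lasted 16 hr at 37 °C and 5% CO2, followed by ONE-Glo luminescence detection after 30 min.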
Rab9 prom act: qHTS Assay for Rab9 Promoter Activators; AID 485297, 2010; actives 2.8% (n = 320,000); Potency, µM (titrated, usually from 9.22 µM), without a hit: at the highest dose activation, negative = inhibition, actives largely listed as activators; Huh7 Rab9 promoter-luciferase reporter, luminescence, 24 h; further: % of control where 0% means no effect; nearly all actives have a fitted effect of over 60% in size
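Luminescence read-out: Huh7 cells stably expressing Rab9-luciferase, treated 24 h with compound at 37 °C, then lysed with luciferase reagent for 10 min at ambient before reading.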
ELG1 DNA repair: qHTS screen for small molecules that inhibit ELG1-dependent DNA repair in human embryonic kidney (HEK293T) cells expressing luciferase-tagged ELG1 | HEK293T ELG1-luciferase reporter, luminescence, 16 h; DNA damage induced by 5-fluorouridine | Potency, µM (series often up to 46.1 µM), for the others: top-dose activity change, negative = inhibition, actives largely listed as inhibitors | actives 2.3% (n = 330,000) | AID 504467, 2011; further: on the % scale 0 is the no-effect control and ±100 the full control effect; nearly all actives have a fitted effect of over 55% in size
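Luminescence from the luciferase reporter, measured 30 min after ONE-Glo reagent at room temperature, was the read-out. Beforehand, 2,000 cells per well were exposed for 16 hr at 37 °C to 5-fluorouridine together with compound or vehicle.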
FLuc counter: qHTS profiling assay for firefly luciferase inhibitor/activator using purifed enzyme and Km concentrations of substrates (counterscreen for miR-21 project). Luciferin 4-monooxygenase (Photinus pyralis), P08659. purified FLuc, Km substrates, luminescence inhibition. Potency, µM (top dose mostly 57.5 µM), for the others: at the top dose activity change, negative = inhibition, most hits filed as inhibitors. actives 6.9% (n = 360,000). AID 588342, 2011;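 further: plate controls were vehicle for no effect and reference inhibitor for full effect; nearly all actives have a fitted effect of over 55% in size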
Target sequence (P08659 whole entry, looked up): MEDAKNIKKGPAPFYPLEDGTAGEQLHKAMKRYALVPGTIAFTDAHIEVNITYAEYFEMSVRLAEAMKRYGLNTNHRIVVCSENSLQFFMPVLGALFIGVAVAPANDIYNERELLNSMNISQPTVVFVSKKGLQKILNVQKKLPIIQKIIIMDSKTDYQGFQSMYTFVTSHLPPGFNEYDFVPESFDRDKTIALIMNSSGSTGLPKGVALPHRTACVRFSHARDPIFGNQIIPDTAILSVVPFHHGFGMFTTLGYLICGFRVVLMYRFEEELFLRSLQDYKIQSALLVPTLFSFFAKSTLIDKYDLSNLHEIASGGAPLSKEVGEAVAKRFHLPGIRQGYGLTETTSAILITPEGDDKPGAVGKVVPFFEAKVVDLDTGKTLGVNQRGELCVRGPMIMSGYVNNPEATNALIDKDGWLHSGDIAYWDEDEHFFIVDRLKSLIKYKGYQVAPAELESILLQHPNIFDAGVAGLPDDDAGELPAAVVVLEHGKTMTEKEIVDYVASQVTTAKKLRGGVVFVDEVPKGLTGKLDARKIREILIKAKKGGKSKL
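Purified P. pyralis luciferase, 10 nM final, with Km-level 10 uM D-luciferin and 10 uM ATP in 50 mM Tris acetate pH 7.5, 10 mM Mg acetate, 0.01% Tween-20, 0.05% BSA; 6-point qHTS titration about 60 µM downward; luminescence read.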
Starred values were filed as active, the others as inactive; [ ] = remark or other dose. Rows were chosen to be rich in hits. Some 9.2% of all compounds tested hit in one or more screens of this group. The call rests on the fitted dose curve; in most records, active means well fitted curve in the direction sought with a large enough effect; inconclusive means small, poorly fitted or top-dose-only effect, or another doubt; inactive means no such curve, though single readings can be large; an effect the other way counts as inactive or inconclusive. Potency means the concentration at half of the fitted maximal effect.

What do the screens show for `COC(=O)c1[nH]c2ccc(C)cc2c1NC(=O)C1=COCCO1`?
NPC1 promoter act: 0.1%; SMN2 splice enh: 16.4%; ELG1 genotoxic: 0.5%; Rab9 prom act: -0.1%; ELG1 DNA repair: -15.4%; FLuc counter: inconclusive

Results for Cc1sc(NC(=O)c2ccc(=O)n(C)n2)nc1-c1ccccc1 ?
NPC1 promoter act: 0.6%; SMN2 splice enh: 10.8%; ELG1 genotoxic: -0.1%; Rab9 prom act: 12.0%; ELG1 DNA repair: -15.4%; FLuc counter: 13.5µM*

What do the screens show for `COc1ccc2c(c1)c(C(=O)N/N=C/c1cn(C)c3ccccc13)c(C)n2C`?
NPC1 promoter act: 3.1%; ELG1 genotoxic: -3.1%; Rab9 prom act: 1.1%; ELG1 DNA repair: -3.0%; FLuc counter: inconclusive

Results for COc1ccc(CN2CCC(N(CCc3ccccc3)Cc3ccccc3)CC2)c(OC)c1 ?
NPC1 promoter act: -6.4%; ELG1 genotoxic: -12.7%; Rab9 prom act: -11.6%; ELG1 DNA repair: 20.6µM*; FLuc counter: 0.8%

What do the screens show for `Cn1nnnc1SCCCNCc1cccc(OCc2ccc(F)cc2)c1`?
FLuc counter: -6.6%

Results for COc1ccc(NC(=O)c2ccco2)cc1NC(=O)c1cccs1 ?
NPC1 promoter act: -1.0%; SMN2 splice enh: 4.47µM*; ELG1 genotoxic: 0.9%; Rab9 prom act: -6.1%; ELG1 DNA repair: -4.2%; FLuc counter: -12.7%

What do the screens show for `Oc1ccc(-c2n[nH]c(=S)n2-c2ccc3c(c2)OCCO3)c(O)c1`?
NPC1 promoter act: -4.8%; SMN2 splice enh: -84.3%; ELG1 genotoxic: -9.0%; Rab9 prom act: -22.9%; ELG1 DNA repair: 3.66µM*; FLuc counter: inconclusive

Results for CCC(=O)c1c[nH]c(C(=O)N2CCOCC2)c1 ?
NPC1 promoter act: -5.1%; ELG1 genotoxic: 6.3%; Rab9 prom act: -0.8%; ELG1 DNA repair: 0.0%; FLuc counter: 0.1%

What do the screens show for `CCOc1ccc(CC(=O)Nc2sc(Cc3ccccc3)cc2C(N)=O)cc1OCC`?
NPC1 promoter act: 1.0%; SMN2 splice enh: -18.4%; ELG1 genotoxic: -4.3%; Rab9 prom act: -0.7%; ELG1 DNA repair: -6.0%; FLuc counter: -2.5%

How did COc1ccc(-c2nc3ccccc3c(=O)[nH]2)cc1 do in these assays?
NPC1 promoter act: 1.41µM*; ELG1 genotoxic: 9.2µM*; Rab9 prom act: 0.708µM*; ELG1 DNA repair: inconclusive; FLuc counter: 3.38µM*

Results for O=C(Nc1ncccc1O)c1ccc(OCC2CCCO2)cc1 (stereo unspecified) ?
NPC1 promoter act: 0.794µM*; ELG1 genotoxic: 1.16µM*; Rab9 prom act: 0.794µM*; ELG1 DNA repair: inconclusive; FLuc counter: 7.57µM*

How did O=C(CN1CCN(c2cccc(Cl)c2)CC1)Nc1ccc([N+](=O)[O-])cc1C(=O)Nc1ccccc1F do in these assays?
NPC1 promoter act: -0.8%; SMN2 splice enh: -26.4%; ELG1 genotoxic: -7.5%; Rab9 prom act: -0.9%; ELG1 DNA repair: 14.6µM*; FLuc counter: 1.5%

Results for Fc1ccccc1CSc1nc2ccccc2[nH]1 ?
NPC1 promoter act: 1.78µM*; SMN2 splice enh: 5.62µM*; ELG1 genotoxic: inconclusive; Rab9 prom act: 1.26µM*; ELG1 DNA repair: inconclusive; FLuc counter: 2.39µM*

Results for O=c1c2ccccc2nc(COc2ccccc2)n1/N=C/c1ccc(O)cc1O ?
NPC1 promoter act: -3.1%; ELG1 genotoxic: -2.9%; Rab9 prom act: -2.8%; ELG1 DNA repair: inconclusive; FLuc counter: 16.9µM*

How did Cc1cc2ccccc2n1CCNC(=O)c1ccccc1 do in these assays?
NPC1 promoter act: inconclusive; SMN2 splice enh: -54.1%; ELG1 genotoxic: 5.0%; Rab9 prom act: inconclusive; ELG1 DNA repair: inconclusive; FLuc counter: 21.3µM*

What do the screens show for `CCn1cc(C(=O)NCc2ccco2)c(=O)c2cc(S(=O)(=O)N3CCc4ccccc4C3)ccc21`?
NPC1 promoter act: 0.1%; SMN2 splice enh: -5.3%; ELG1 genotoxic: -5.4%; Rab9 prom act: 3.7%; ELG1 DNA repair: 10.3µM*; FLuc counter: -4.1%

Results for COc1cc(C)c(S(=O)(=O)Nc2ccccc2F)cc1C ?
NPC1 promoter act: -1.1%; SMN2 splice enh: 2.24µM*; ELG1 genotoxic: -5.7%; Rab9 prom act: -1.7%; ELG1 DNA repair: -0.9%; FLuc counter: 2.7%

How did CC(=O)OC1CC2C(C)(C)C(=O)C=C[C@]2(C)C2CC[C@@]3(C)C(c4ccoc4)OC(=O)C4O[C@@]43[C@]12C (stereo partly specified) do in these assays?
SMN2 splice enh: -54.1%

Results for Cc1nn(-c2ccccc2)cc1C(=S)Nc1ccccc1 ?
NPC1 promoter act: inconclusive; SMN2 splice enh: 23.0%; ELG1 genotoxic: 10.5%; Rab9 prom act: inconclusive; ELG1 DNA repair: inconclusive; FLuc counter: 12µM*

What do the screens show for `COc1ccccc1S(=O)(=O)Cc1ccc(C(=O)NCCCN2CCN(c3ccc(F)cc3)CC2)o1`?
NPC1 promoter act: -0.7%; ELG1 genotoxic: -16.0%; Rab9 prom act: -4.8%; ELG1 DNA repair: -29.3%; FLuc counter: 4.1%

Results for COc1ccc(-c2nc(CS(=O)CC(=O)NCc3ccc(F)cc3)c(C)o2)cc1 (stereo unspecified) ?
NPC1 promoter act: -3.8%; ELG1 genotoxic: -2.8%; Rab9 prom act: -0.1%; ELG1 DNA repair: -8.3%; FLuc counter: -18.2%

Results for CCOC(CCn1c(SCc2ccc([N+](=O)[O-])cc2)nc2ccccc2c1=O)OCC ?
NPC1 promoter act: -3.2%; SMN2 splice enh: -35.1%; ELG1 genotoxic: -6.0%; Rab9 prom act: -6.0%; ELG1 DNA repair: 14.6µM*; FLuc counter: -1.5%

Results for COc1ccc(CC(=O)Nc2ccccc2-c2ccccc2)cc1OC ?
NPC1 promoter act: -0.1%; ELG1 genotoxic: -26.9%; Rab9 prom act: -10.3%; ELG1 DNA repair: -27.3%; FLuc counter: 2.5%

How did CC12CCC(C(=O)N/N=C/c3ccc(O)cc3O)(OC1=O)C2(C)C (stereo unspecified) do in these assays?
NPC1 promoter act: -13.8%; ELG1 genotoxic: 11.5%; Rab9 prom act: -20.7%; ELG1 DNA repair: 13µM*; FLuc counter: -3.4%

Results for CC(C)CC(=O)Nc1cccc(NC(=O)CC(C)C)n1 ?
NPC1 promoter act: -3.7%; SMN2 splice enh: inconclusive; ELG1 genotoxic: 2.6%; Rab9 prom act: -5.1%; ELG1 DNA repair: 1.3%; FLuc counter: 2.2%

What do the screens show for `C[N+](C)(C)CC(=O)N/N=C\c1ccncc1`?
SMN2 splice enh: -6.3%[9.22 µM]

How did COc1cccc(CNC(=O)NCc2noc3ccc(C)cc23)c1 do in these assays?
FLuc counter: -15.1%

Results for Cn1c(=O)[nH]c(=O)c2c1nc(CN1CCN(c3ccccc3F)CC1)n2CCCc1ccccc1 ?
NPC1 promoter act: -2.5%; SMN2 splice enh: inconclusive; ELG1 genotoxic: 1.8%; Rab9 prom act: -3.0%; ELG1 DNA repair: 6.51µM*; FLuc counter: 1.8%
